This is an account of results in PubChem BioAssay.

The source made the active and inactive calls. Unless noted, the rule behind the calls is not given here.

Assay [1] relates to XIP peptide (Xip251-270) binding. The assay can be described thus: XIP fragment 251-270 binding compounds – biochemical, small-molecule microarray, fluorescence 635/667 nm, 0.1 µg/mL protein, primary screen (AID 1182). To be noted: fluorescent protein binding, 635 nm, higher = more signal, called active from +8 up or from −8 down.
Another assay concerns XIP peptide (Xip251-270). The assay can be described thus: compounds binding XIP fragment 251-270 – biochemical, small-molecule microarray, fluorescence 635/667 nm, 0.5 µg/mL protein, primary screen (AID 1183). To be noted: fluorescence 635 nm, higher = more signal.
Assay [2] is described as follows: blood-stage malaria parasite viability loss – strain 3D7, DAPI fluorescence, 100 nL, primary screen (AID 1184).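 Note: parasites grown inside human red blood cells in medium with human serum.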 To be noted: P. falciparum 3D7 growth, 3 d, higher = more signal.
Assay [3] addresses Homeobox protein Hox-A13 (Mus musculus) (UniProt Q62424). The assay can be described thus: disruptors of Hoxa13 oligonucleotide interaction – biochemical, fluorescence polarization, labeled oligonucleotide, primary screen (AID 1185). To be noted: Hoxa13:DNA binding, 15 min, higher = more signal, called active from +8 up or from −8 down.
A short description of assay [4]: blockers of DNA damage checkpoint Chk1 activation – imaging, HeLa, hydroxyurea, phospho-Chk1 antibody, percent positive cells, primary screen (AID 1186). To be noted: hydroxyurea-induced phospho-Chk1 immunofluorescence imaging, higher = more signal.
The nature of assay [5]: blockers of DNA damage checkpoint Chk1 activation – imaging, HeLa, hydroxyurea, phospho-Chk1 nuclear intensity, primary screen (AID 1187). To be noted: hydroxyurea-induced phospho-Chk1 immunofluorescence imaging, higher = more signal.

Homeobox protein Hox-A13 (Mus musculus), sequence (Q62424 whole entry, looked up): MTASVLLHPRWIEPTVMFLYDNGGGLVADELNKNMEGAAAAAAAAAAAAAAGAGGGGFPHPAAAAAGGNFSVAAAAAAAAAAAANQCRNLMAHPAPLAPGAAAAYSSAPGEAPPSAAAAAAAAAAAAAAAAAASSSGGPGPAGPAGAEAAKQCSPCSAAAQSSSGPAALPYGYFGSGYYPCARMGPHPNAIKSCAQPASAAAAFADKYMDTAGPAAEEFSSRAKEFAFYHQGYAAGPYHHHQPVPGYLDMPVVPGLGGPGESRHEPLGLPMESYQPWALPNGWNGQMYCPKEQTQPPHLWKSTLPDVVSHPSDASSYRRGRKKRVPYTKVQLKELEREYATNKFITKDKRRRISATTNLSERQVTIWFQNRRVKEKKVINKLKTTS

For `COc1cc2c(cc1O)C(C)N(Cc1cccc(OC(F)(F)F)c1)CC2` (configuration not stated), the composite z-score in assay [1] was 0.714 (inactive); in the assay on XIP peptide (Xip251-270), 0.907. The z-score is -2.03 in assay [2], -3.46 (inactive) in assay [3], 0.0708 (inactive) in assay [4] and -0.033 (inactive) in assay [5].
As to `COC(=O)[C@@]1(Cc2ccccc2)[C@H]2c3cc(C(=O)N4CCCC4)n(C)c3C[C@H]2CN1C(=O)c1ccccc1`, the composite z-score in assay [1] was -0.0625 (inactive); with XIP peptide (Xip251-270), 0.46. Also, the z-score in assay [2] is -0.994; in assay [3] it was -5.7 (inactive); in assay [4] it was 0.0684 (inactive); in assay [5], -0.0761 (inactive).
For the compound `CCOC(=O)C[C@H]1[C@H](OC(=O)c2ccccc2-c2ccccc2)[C@@H](NC(=O)Cc2ccc(OC)cc2)c2cc(OCCCO)ccc2N1C(=O)c1ccccc1`, the results for the composite z-score (in assay [1]; in the assay with XIP peptide (Xip251-270)) were 0.277 (inactive) and 0.127, respectively. The z-score is -1.6 in assay [2], -3.88 (inactive) in assay [3], 0.422 (inactive) in assay [4] and 0.137 (inactive) in assay [5].
Turning to `Cc1ccc(S[C@]2(C(=O)NCc3ccccc3)CC(=O)N(Cc3ccccc3)[C@@H]2c2ccc(CO)cc2)cc1`, the composite z-score was 0.824 (inactive) in assay [1] and 0.849 in the assay on XIP peptide (Xip251-270). The z-score in assay [2] is 0.101; in assay [3], -2.39 (inactive); in assay [4], -0.0397 (inactive); in assay [5], 0.377 (inactive).
Take `CC(C)N1C(=O)c2ccccc2[C@@H](C(=O)NCCCN(C)C)[C@@H]1c1ccc(CO)cc1`: the composite z-score in assay [1] is -0.361 (inactive); in the assay on XIP peptide (Xip251-270) it was -0.428. For the same compound, the z-score in assay [2] was -1.26; in assay [3], -2.54 (inactive); in assay [4] it was -0.0028 (inactive); in assay [5] it was -0.321 (inactive).
Take `COC(=O)[C@@]1(Cc2ccccc2)N=C(c2ccc(OCCCO)cc2)O[C@H]1c1ccccc1N=[N+]=[N-]`: the composite z-score was 0.856 (inactive) in assay [1] and 0.887 with XIP peptide (Xip251-270). Moreover, the z-score is -2.27 in assay [2], 0.459 (inactive) in assay [3], -0.48 (inactive) in assay [4] and -0.775 (inactive) in assay [5].
Turning to `COC(=O)[C@@]1(Cc2ccccc2N=[N+]=[N-])COC(c2ccc(OCCCO)cc2)=N1`, the values for the composite z-score (in assay [1]; with XIP peptide (Xip251-270)) were 1.25 (inactive) and 0.66, respectively. Moreover, the z-score in assay [2] is -0.82; in assay [3], -5.06 (inactive); in assay [4], 0.428 (inactive); in assay [5], 0.135 (inactive).
In the case of `O=C1O[C@@H](c2ccccc2)[C@@H](c2ccccc2)N2[C@@H](c3ccc(O)cc3)[C@]3(C(=O)Nc4ccc(C#CC5=CCCCC5)cc43)[C@@H](C(=O)O)[C@H]12`, the composite z-score is 1.53 (inactive) in assay [1] and 0.327 in the assay on XIP peptide (Xip251-270). The z-score is 0.202 in assay [2], -5.46 (inactive) in assay [3], -0.0372 (inactive) in assay [4] and 0.277 (inactive) in assay [5].
For the compound `Cc1ccc(S[C@]2(C(=O)NCCN3CCOCC3)CC(=O)N(Cc3cc(C(F)(F)F)cc(C(F)(F)F)c3)[C@@H]2c2ccc(CO)cc2I)cc1`, the composite z-score in assay [1] was 0.476 (inactive); with XIP peptide (Xip251-270), 0.241. Besides, the z-score was 0.439 in assay [2], -2.98 (inactive) in assay [3], -0.064 (inactive) in assay [4] and -0.0538 (inactive) in assay [5].
Regarding `COC(=O)C1=CC(CCCO)=CC(C2CC2)N(Cc2sc3ccccc3c2Cl)C=C1C(=O)OC` (configuration not stated), the composite z-score was 0.827 (inactive) in assay [1] and 0.793 in the assay with XIP peptide (Xip251-270). Besides, the z-score is -2.02 in assay [2], -5.27 (inactive) in assay [3], 0.0745 (inactive) in assay [4] and 0.263 (inactive) in assay [5].
For `CC(C)C[C@@H]1NC(=O)[C@H]2C[C@@H](C(=O)NCCCCCCNC(=O)CS)[C@@H](c3cccc(OCCO)c3)N2C1=O`, the values for the composite z-score (in assay [1]; in the assay with XIP peptide (Xip251-270)) were 0.821 (inactive) and 0.792, respectively. In addition, the z-score is -0.0202 in assay [2], -2.77 (inactive) in assay [3], 0.0162 (inactive) in assay [4] and 0.12 (inactive) in assay [5].
`Cc1ccc(S[C@]2(C(=O)NCC(C)C)CC(=O)N(Cc3ccccc3Cl)[C@@H]2c2ccc(CO)cc2)cc1`: the composite z-score in assay [1] is 0.0729 (inactive); in the assay on XIP peptide (Xip251-270) it was -0.313. Also, the z-score in assay [2] is 0.423; in assay [3] it was -2.53 (inactive); in assay [4], 0.259 (inactive); in assay [5] it was 0.658 (inactive).
Turning to `COC(=O)C(CC#Cc1ccc2c(c1)[C@]1(C(=O)N2)[C@H](C(=O)NC[C@H](O)c2ccccc2)[C@H]2C(=O)O[C@H](c3ccccc3)[C@H](c3ccccc3)N2[C@@H]1c1ccc(OCCO)cc1)C(=O)OC`, the values for the composite z-score (in assay [1]; in the assay on XIP peptide (Xip251-270)) were 0.518 (inactive) and 0.736, respectively. In addition, the z-score in assay [2] is -2.15; in assay [3], -2.24 (inactive); in assay [4] it was -0.0625 (inactive); in assay [5], -0.136 (inactive).
In the case of `NC(=O)NCC#Cc1ccc2c(c1)[C@]1(C(=O)N2)[C@H](C(=O)NC[C@H](O)c2ccccc2)[C@H]2C(=O)O[C@H](c3ccccc3)[C@H](c3ccccc3)N2[C@@H]1c1ccc(O)cc1`, the composite z-score in assay [1] is 5.26 (inactive); with XIP peptide (Xip251-270), 0.432. Moreover, the z-score in assay [2] was 0.872; in assay [3], -4.24 (inactive); in assay [4] it was -0.0342 (inactive); in assay [5], -0.468 (inactive).
Turning to `COCCCNC(=O)[C@@]1(c2ccc([N+](=O)[O-])cc2)CC(=O)N(CC23CC4CC(CC(C4)C2)C3)[C@@H]1c1ccc(CO)cc1`, the composite z-score is 0.0335 (inactive) in assay [1] and 0.697 in the assay with XIP peptide (Xip251-270). The z-score in assay [2] was -0.0493; in assay [3], -5.17 (inactive); in assay [4] it was -0.687 (inactive); in assay [5] it was -0.404 (inactive).
Regarding `[N-]=[N+]=NCc1ccccc1C[C@@]1(C(=O)N2CCOCC2)N=C(c2ccc(OCCCO)cc2)O[C@@H]1c1ccccc1CN=[N+]=[N-]`, the results for the composite z-score (in assay [1]; with XIP peptide (Xip251-270)) were 1.16 (inactive) and 0.788, respectively. Besides, the z-score was -2.36 in assay [2], 0.223 (inactive) in assay [3], -0.544 (inactive) in assay [4] and -0.629 (inactive) in assay [5].
Turning to `COc1ccccc1CN1C(=O)c2ccccc2[C@@H](C(=O)NCCN2CCOCC2)[C@@H]1c1ccc(CO)cc1`, the composite z-score in assay [1] was -0.0758 (inactive); in the assay on XIP peptide (Xip251-270), 0.853. Besides, the z-score was -1.86 in assay [2], -4.64 (inactive) in assay [3], 0.193 (inactive) in assay [4] and 0.531 (inactive) in assay [5].
